{
  "source": "PubChem BioAssay (Tox21)",
  "note": "Inconclusive results are not listed. A number with no mark means an inactive call. Calls follow the shape of the full dose curve. % is scaled to controls: 0 for no effect and ±100 for the full control effect.",
  "data": [
    {"experiment": "qHTS assay for small molecule agonists of the antioxidant response element (ARE) signaling pathway - cell viability counter screen (AID 743203); also: nearly all actives have a fitted effect of over 55% in size", "settings": "ARE-bla HepG2 viability, CellTiter-Glo luminescence, 16 h; series mostly up to 73.3 µM; viability change, negative = cytotoxic: at the top concentration", "source_text": "National Center for Advancing Translational Sciences [NCATS]\nNIH Chemical Genomics Center [NCGC]\nU.S. Environmental Protection Agency [EPA]\nNational Institutes of Environmental Health Sciences [NIEHS]\nNational Toxicology Program [NTP]\nU.S. Food and Drug Administration [FDA]\nOxidative stress has been implicated in the pathogenesis of a variety of diseases ranging from cancer to neurodegeneration. The antioxidant response element (ARE) signaling pathway plays an important role in the amelioration of oxidative stress. The CellSensor ARE-bla HepG2 cell line (Invitrogen) can be used for analyzing the Nrf2/antioxidant response signaling pathway. Nrf2 (NF-E2-related factor 2) and Nrf1 are transcription factors that bind to AREs and activate these genes. The CellSensor ARE-bla Hep G2 cell line contains a beta-lactamase reporter gene under control of the Antioxidant Response Element (ARE) stably integrated into HepG2 cells. The activation of the report gene under culture conditions can be detected by fluorescence intensity. This cell line has been used to screen the Tox21 10K compound library to identify agonists that induce oxidative stress. The cytotoxicity of the Tox21 compound library against the ARE-bla cell line was tested in parallel by measuring the cell viability using CellTiter-Glo assay (Promega, Madison, WI) in the same wells.\nTox21 Assay Protocol Summary:\nARE-bla HepG2 cells were dispensed at 2,000 cells/5 ul/well in 1536-well white wall/solid bottom plates using a Multidrop Combi (ThermoFisher Scientific, Waltham, MA) dispenser. After the assay plates were incubated at 37C/5% CO2 for 5 hrs, 23 nL of compounds dissolved in DMSO, positive controls or DMSO only was transferred to the assay plate by a pintool work station (Kalypsys, San Diego, CA). The plates were incubated at 37C/5% CO2 for 16 hrs, followed by addition of 4 ul/well of CellTiter-Glo reagent into the assay plates using a Flying Reagent Dispenser (Aurora Discovery, San Diego, CA). After 30 min incubation at room temperature, the luminescence intensity in the assay plates was measured using a ViewLux (PerkinElmer, Shelton, CT) plate reader.", "values": [
      {"smiles": "Cc1oncc1C(=O)Nc1ccc(C(F)(F)F)cc1", "viability change, negative = cytotoxic": "-13.1%"},
      {"smiles": "Cc1cc(S(=O)(=O)O)ccc1N=Nc1c(O)ccc2ccccc12", "viability change, negative = cytotoxic": "-14%"},
      {"smiles": "COc1cc2c(N3CCN(C(=O)Nc4ccc(OC(C)C)cc4)CC3)ncnc2cc1OCCCN1CCCCC1", "viability change, negative = cytotoxic": "-21.3%"},
      {"smiles": "CCCCC(=O)O[C@]1(C(=O)CO)CC[C@H]2[C@@H]3CCC4=CC(=O)CC[C@]4(C)[C@H]3[C@@H](O)C[C@@]21C", "viability change, negative = cytotoxic": "-0.783%"},
      {"smiles": "CC(=O)Nc1ccc(N)cc1", "viability change, negative = cytotoxic": "3.68% [at 94.8 µM]"},
      {"smiles": "Nc1nccs1", "viability change, negative = cytotoxic": "0.866%"},
      {"smiles": "OCC1CC=CCC1", "note": "(stereo not given)", "viability change, negative = cytotoxic": "6.84%"},
      {"smiles": "CCCCCCCC/C=C\\CCCCCCCC(=O)OC", "viability change, negative = cytotoxic": "0.649%"},
      {"smiles": "CCOC(=O)c1ccccc1OC", "viability change, negative = cytotoxic": "-17.6%"},
      {"smiles": "COC(=O)CC(=O)C(C)(C)C", "viability change, negative = cytotoxic": "-5.51%"},
      {"smiles": "CCOC(=N)CC(=O)OCC", "viability change, negative = cytotoxic": "5.48%"},
      {"smiles": "CCCCC(CC)CNCC(CC)CCCC", "note": "(stereo not given)", "viability change, negative = cytotoxic": "1.67%"},
      {"smiles": "CC1=CC(O)CC(C)(C)C1", "note": "(stereo not given)", "viability change, negative = cytotoxic": "0.0191%"},
      {"smiles": "[O]=[Bi]", "viability change, negative = cytotoxic": "-0.248% [at 8.36 µM]"},
      {"smiles": "Cc1cc(O)c2c(O)c3c(O)cccc3cc2c1", "viability change, negative = cytotoxic": "-15.7%"},
      {"smiles": "Cc1nc2ccccc2s1", "viability change, negative = cytotoxic": "0.143% [at 94.8 µM]"},
      {"smiles": "O=S(=O)(c1ccccc1)c1ccc(Cl)cc1", "viability change, negative = cytotoxic": "7.59%"},
      {"smiles": "CCOC(=O)c1ccccc1C", "viability change, negative = cytotoxic": "-13.8%"},
      {"smiles": "COc1ccc(CCC(=O)c2c(O)cc(O[C@@H]3O[C@H](CO)[C@@H](O)[C@H](O)[C@H]3O[C@@H]3O[C@@H](C)[C@H](O)[C@@H](O)[C@H]3O)cc2O)cc1O", "viability change, negative = cytotoxic": "4.33%"},
      {"smiles": "CCCCCCCCSCCO", "viability change, negative = cytotoxic": "9.4%"},
      {"smiles": "CCCCCCCCCOC(C)=O", "viability change, negative = cytotoxic": "-14.1%"},
      {"smiles": "O=C(OCCOCCO)c1ccccc1Nc1cccc(C(F)(F)F)c1", "viability change, negative = cytotoxic": "-1.91%"},
      {"smiles": "O=C(O)Cc1ccc(-c2ccccc2)cc1", "viability change, negative = cytotoxic": "4.84%"},
      {"smiles": "COC(=O)c1cc(S(N)(=O)=O)ccc1OC", "viability change, negative = cytotoxic": "6.62%"},
      {"smiles": "Fc1c(F)c(F)c(Br)c(F)c1F", "viability change, negative = cytotoxic": "17.4%"},
      {"smiles": "Cn1c(=O)c2c(ncn2CC(=O)O)n(C)c1=O", "viability change, negative = cytotoxic": "2.46%"},
      {"smiles": "CCCc1c(OCCCOc2ccc(OCC(=O)O)cc2)ccc(C(C)=O)c1O", "viability change, negative = cytotoxic": "-20.4%"},
      {"smiles": "O=C(O)c1cccnc1C(=O)O", "viability change, negative = cytotoxic": "10.8%"},
      {"smiles": "C/C=C/C=C/CCCCCCCO", "viability change, negative = cytotoxic": "-11.4%"},
      {"smiles": "CC(=O)N(c1onc(C)c1C)S(=O)(=O)c1ccc(N)cc1", "viability change, negative = cytotoxic": "-0.682%"},
      {"smiles": "COC(OC)(C(=O)c1ccccc1)c1ccccc1", "viability change, negative = cytotoxic": "-11%"},
      {"smiles": "CCCCCCOC(=O)C(C)C", "viability change, negative = cytotoxic": "12.8%"},
      {"smiles": "Cc1ccc(S)cc1", "viability change, negative = cytotoxic": "-23.5%"},
      {"smiles": "CCCCCCCCCCCCCCC[C@H](O)[C@@H](N)CO", "viability change, negative = cytotoxic": "-27.5%"},
      {"smiles": "Cc1oc(C)c(C(=O)Nc2ccccc2)c1C", "viability change, negative = cytotoxic": "-16.4%"},
      {"smiles": "O=C(CCCCCCCCC#CI)Oc1ccccc1", "viability change, negative = cytotoxic": "0.518%"},
      {"smiles": "C[Si]1(C)O[Si](C)(C)O[Si](C)(C)O1", "viability change, negative = cytotoxic": "-17.3%"},
      {"smiles": "CCOC(=O)C(C)Oc1ccc(Oc2nc3ccc(Cl)cc3o2)cc1", "note": "(stereo not given)", "viability change, negative = cytotoxic": "6%"},
      {"smiles": "Cc1ccccc1N1C(=O)c2cc(S(N)(=O)=O)c(Cl)cc2NC1C", "note": "(stereo not given)", "viability change, negative = cytotoxic": "-15.7%"},
      {"smiles": "CCCCCCCCCCCCCCCCBr", "viability change, negative = cytotoxic": "2.86% [at 34.3 µM]"}
    ]}
  ]
}
